Only some compounds are listed: those with a hit (about 11% of all), similar ones and a draw of the others.
L3MBTL1 inh: L3MBTL1 (human) inhibition; Q9Y468; Potency, µM (highest dose often 57.1 µM), inactives show at the top dose activity, negative = inhibition, most hits filed as inhibitors; 230,000 tested, 0.66% active; AlphaScreen L3MBTL1–H3K9me1 peptide binding; further: potency means the concentration at half of the fitted maximal effect; on the % scale 0 is the no-effect control and ±100 the full control effect; nearly all actives have a fitted effect of over 60% in size
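L3MBTL1 (50 nM) pre-complexed 30 min with biotinylated H3(1-15)K9me1 peptide (75 nM), then compounds added for 30 min at room temperature; AlphaScreen streptavidin donor/nickel chelate acceptor beads (10 ug/mL final) read after 30 min dark incubation.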
JMJD2A Tudor: JMJD2A Tudor domain (human) inhibition. AlphaScreen JMJD2A-Tudor / H3K4me3 peptide binding. Potency, µM (doses to about 114 µM), inactives show at the highest dose activity change, negative = inhibition, most hits filed as inhibitors. 390,000 tested, 4.4% active. AID 504339; further: potency means the concentration at half of the fitted maximal effect; on the % scale 0 is the no-effect control and ±100 the full control effect; nearly all actives have a fitted effect of over 50% in size
BAZ2B block: inhibitors of human BAZ2B bromodomain; Q9UIF8; AlphaScreen BAZ2B-H3K14Ac peptide displacement; Potency, µM (doses to about 114 µM), for the others: at the top dose activity change, negative = inhibition, actives largely listed as inhibitors; 360,000 tested, 4.4% active; AID 504333; further: potency means the concentration at half of the fitted maximal effect; on the % scale 0 is the no-effect control and ±100 the full control effect; nearly all actives have a fitted effect of over 60% in size
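BAZ2B 50 nM plus b-H3(5-23)K14Ac 50 nM, PBS pH 7.4/0.01% Tween-20, 30 min RT; compound added (max 110 uM), 30 min RT; streptavidin donor/Ni-chelate acceptor beads 10 ug/mL final, 20 min dark; AlphaScreen read.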
PI5P4K alpha inh: PI5P4K alpha (human) kinase inhibition. PI5P4Kalpha enzyme, ADP-Glo luminescence, 60 min; active compounds read low. max response, %. 330,000 tested, 1.2% active; active means max response of -50% or lower; inconclusive means between -30% and -50%; inactive means -30% or higher; further: value at the top dose of about 77 µM; on the % scale 0 is the no-effect control and ±100 the full control effect
Target sequence (P48426 whole entry, looked up): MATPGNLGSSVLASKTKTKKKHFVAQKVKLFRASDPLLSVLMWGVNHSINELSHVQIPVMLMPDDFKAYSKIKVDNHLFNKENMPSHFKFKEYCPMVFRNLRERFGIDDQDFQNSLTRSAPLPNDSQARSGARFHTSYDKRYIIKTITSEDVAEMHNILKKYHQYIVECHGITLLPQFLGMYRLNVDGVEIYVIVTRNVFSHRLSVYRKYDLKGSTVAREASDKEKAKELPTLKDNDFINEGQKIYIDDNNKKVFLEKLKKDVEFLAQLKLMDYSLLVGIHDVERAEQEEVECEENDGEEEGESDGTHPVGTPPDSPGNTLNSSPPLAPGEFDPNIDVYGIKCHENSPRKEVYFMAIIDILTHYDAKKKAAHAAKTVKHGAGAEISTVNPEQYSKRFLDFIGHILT
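Controls without substrate or without enzyme flank wells where PI5P4Kalpha converts substrate using 5 microM ATP (final). Incubation lasts 60 minutes at room temperature; ADP formed is read by ADP-Glo luminescence.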
HP1b binding inh: inhibitors of HP1-beta chromodomain binding to methylated histone tails | AlphaScreen HP1-beta / biotin-H3K9me3 peptide binding | Potency, µM (top dose mostly 114 µM), for the others: at the highest dose activity change, negative = inhibition, actives largely listed as inhibitors | 390,000 tested, 0.56% active | AID 540317; further: potency means the concentration at half of the fitted maximal effect; nearly all actives have a fitted effect of over 70% in size
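AlphaScreen: HP1-beta (50 nM) preformed 30 min with biotin-H3(1-18)K9me3 peptide (50 nM) in PBS pH 7.4, 0.01% Tween-20. Compound added for 30 min at RT, then streptavidin donor/nickel chelate acceptor beads (10 ug/mL) for 30 min.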
G9a block: G9a (human) methyltransferase inhibition. Q96KQ7. G9a H3K9 monomethylation, AlphaScreen, 2 h. Potency, µM (titrated, usually from 102 µM), without a hit: at the highest dose activity, negative = inhibition, usual class: inhibitors. 350,000 tested, 8.8% active. AID 504332; further: potency means the concentration at half of the fitted maximal effect; on the % scale 0 is the no-effect control and ±100 the full control effect; nearly all actives have a fitted effect of over 75% in size
Target sequence (Q96KQ7 913-1193 limits assumed): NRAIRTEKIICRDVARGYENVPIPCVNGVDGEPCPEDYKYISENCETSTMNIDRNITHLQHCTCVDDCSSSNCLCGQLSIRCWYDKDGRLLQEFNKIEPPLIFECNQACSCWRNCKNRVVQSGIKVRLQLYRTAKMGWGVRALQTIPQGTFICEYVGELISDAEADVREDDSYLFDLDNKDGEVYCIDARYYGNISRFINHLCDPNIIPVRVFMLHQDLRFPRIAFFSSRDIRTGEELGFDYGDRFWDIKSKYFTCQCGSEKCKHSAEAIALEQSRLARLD
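Enzyme 20 nM + cpd, 15 min RT; add b-H3K9 pep 500 nM / SAM 20 uM; 2 h RT; anti-H3K9me1 Ab 0.5 ug/mL + SA donor / anti-rabbit acceptor beads 20 ug/mL each, 10 min; AlphaScreen read.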
Starred values were filed as active, the others as inactive; ? = inconclusive; . = no result given; ! = not confirmed by another sample; [ ] = dose if it differs, or a comment. Unless noted, the call rests on the fitted dose curve; in most records, active means well fitted inhibition curve with a large enough effect; inconclusive means small, poorly fitted or top-dose-only effect; inactive means no such curve, though single readings can be large or run the other way.

SMILES	L3MBTL1 inh	JMJD2A Tudor	BAZ2B block	PI5P4K alpha inh	HP1b binding inh	G9a block
CCN(c1ccccc1)c1nnc(NC(=O)Nc2ccc(Br)cc2)s1	.	-15%	-13%	.	10%	-38%[59 µM]
O=C(Nc1cccc(F)c1)C1CCN(c2nc3ccccc3nc2C(F)(F)F)CC1	.	2%	1%	.	41%	6%[59 µM]
O=C(Nc1cccc2cccnc12)c1cccc2ccccc12	.	-3%	-3%	.	45%	8%[59 µM]
CC(C)CN1C(=O)c2ccc(C(=O)Nc3ccc(O)cc3C(=O)O)cc2C1=O	.	-25%	?	1	-6%	?
COC(=O)c1ccc(OCC2c3cc(OC)c(OC)cc3CCN2C(=O)COc2ccc(Cl)cc2)cc1 (centres undefined)	.	-27%	-10%	.	-12%	-2%[59 µM]
CCCCCOC(=O)CSc1ncnc2c1sc1nc(N3CCOCC3)c3c(c12)CCCC3	.	11%	3%	.	49%	3%[59 µM]
COc1ccccc1N1CCN(C2CCN(C(=O)COc3cccc(C)c3)CC2)CC1	-1%	5.6µM*	79µM*	3	?	8.9µM*
COc1ccc(-c2noc(CN(C(=O)C(C)Oc3ccc(C)cc3)C(C)C)n2)cc1 (centres undefined)	.	-12%	0%	.	25%	2%[59 µM]
CC(=O)c1c(N2CCN(C)CC2)[nH]c(-c2ccccc2)nc1=S	-4%	79µM*	?	1	-4%	14%[0.0925 µM]
O=C(c1ccccc1)c1ccc(OCC(O)CNC2CCCc3ccccc32)cc1 (centres undefined)	8%	10µM*	50µM*	22	?	10µM*
CC(C)C[C@H](NC(=O)c1[nH]cnc1C(=O)N[C@@H](C)C(=O)OC(C)(C)C)C(=O)OC(C)(C)C	.	-18%	9%	4	46%	26%[12.7 µM]
O=C(NC1CCCCC1)C(c1cccnc1)N(C(=O)c1ccc(Cl)nc1)C1CCCCC1 (centres undefined)	.	-2%	-38%	1	39%	32%[59 µM]
CC(C)c1ccc(C2Sc3ccccc3NC3=C2C(=O)c2ccccc23)cc1 (centres undefined)	.	11µM*	8.9µM*	.	?	?
Cc1cccc(N2CCN(Cc3cc(=O)oc4cc(C)ccc34)CC2C)c1 (centres undefined)	.	-30%	-35%	.	14%	-31%[59 µM]
O=[N+]([O-])c1ccc(N=Nc2c(Cl)cc(O)cc2Cl)cc1	.	11µM*	8.9µM*	-5	13µM*	10µM*
COc1ccccc1OCC(=O)NCCS(=O)(=O)N1CCN(c2ccccc2OC)CC1	.	-2%	0%	.	23%[57 µM]	7%[59 µM]
COc1ccc(N2CCN(CCNC(=O)CCS(=O)(=O)c3cccc4nsnc34)CC2)cc1	-2%	.	?	.	.	45µM*
COc1ccc(Cl)cc1C(=O)CSc1nc(N)cc(N)n1	10%	?	5%	-10	24%	50µM*
O=C(Nc1ccc2oc(-c3cccnc3)nc2c1)c1ccc(Br)cc1	.	-19%	0%	.	53%	-4%[59 µM]
O=C(COC(=O)c1ccccn1)Nc1nc(-c2cccc([N+](=O)[O-])c2)cs1	.	-18%	56µM*	1	-3%	-7%
Cn1cccc1/C=N/n1c(-c2ccccc2)n[nH]c1=S	-3%	3.5µM*	?	2	?	2%[0.501 µM]
CCN(CC(=O)Nc1ccc(NC(C)=O)cc1)C(=O)/C=C/c1ccccc1	1%	-3%	-5%	6	27%	-2%[59 µM]
Cc1ccc2[nH]c3c(c2c1)CN(C(=O)CN1CCN(c2ccccn2)CC1)CC3	-8%	-35%	50µM*	.	-2%	20µM*
C=C(CN(C)C)C(=O)c1ccc(OC2OC(COC(C)=O)C(OC(C)=O)C(OC(C)=O)C2OC(C)=O)cc1 (centres undefined)	.	89µM*	.	-7	56µM*	.
CCc1c(C)[nH]c2ccc(OC)cc2c1=S	-12%	-17%[11.4 µM]	?	-9	?	4.5µM*
SMILES	L3MBTL1 inh	JMJD2A Tudor	BAZ2B block	PI5P4K alpha inh	HP1b binding inh	G9a block
Cc1cccc2sc(N(CCCN(C)C)C(=O)COc3ccc(Cl)cc3)nc12	.	-26%	.	28	10%	50µM*
N#C/C(=C\c1cccs1)C(=O)Nc1nccs1	-19%	20µM*	50µM*	-29	-18%	10%[12.7 µM]
Cc1ccc2c(c1)c1c(c(=O)n(-c3ccccc3C)c(=O)n1Cc1ccccc1F)n2C	.	10%	1%	.	44%	-2%[59 µM]
O=C(NCCc1ccccc1)C1CCN(Cc2ccccc2F)CC1	-2%	2.5µM*	56µM*	6	25µM*	7.9µM*
O=C(CSc1nnc(COc2ccccc2)n1Cc1ccco1)c1ccc(F)cc1	-19%	79µM*	?	-3	18%	28µM*
COCCn1c(=NC(=O)c2cc(Cl)sc2Cl)sc2cc(S(N)(=O)=O)ccc21	1%	-7%	-8%	2	16%	28µM*
COc1ccc(-c2nc(C)c(CCNC(=O)c3ccc(F)c(F)c3)s2)cc1	.	-15%	-1%	.	20%[57 µM]	12%[59 µM]
CC(=O)Nc1nc(=S)n(-c2ccccc2)[nH]1	0%	18µM*	?	.	?	4µM*
COc1cccc(Cn2c(=O)n(-c3ccc(Br)cc3F)c(=O)c3sc4ccccc4c32)c1	.	2%	-2%	.	37%	-4%[59 µM]
NC(=O)c1c(NC(=O)C2CCCO2)sc2c1CCC2 (centres undefined)	0%	-24%	3%	.	13%	7%
CCOC(=O)Cn1c(=O)n(-c2ccccc2OC)c2nc(-c3ccccc3C)nc(C(N)=O)c21	.	-22%	-19%	.	20%[57 µM]	1%[59 µM]
COc1ccc(C(=O)c2cn(Cc3ccccc3F)c3ccc(F)cc3c2=O)cc1	.	-22%	79µM*	.	21%	-9%[59 µM]
C#CC(N)CCC(=O)O (centres undefined)	.	.	.	.	.	37%[59 µM]
Brc1ccc(OCCN2CCOCC2)cc1	.	0.89µM*	?	-9	?	28µM*
CCN(CC)C(=O)c1cccc2nc3ccccc3nc12	1%	79µM*	-2%	-11	-7%	0%
Cc1cc(N=Nc2ccccc2C(=O)O)c(C)c(C)c1O	-26%	-21%[11.4 µM]	28µM*	-51*	?	32µM*
CCCCCOC(=O)c1[nH]c2c(c1C)C(=O)CC(c1ccco1)C2 (centres undefined)	?	35µM*	56µM*	?	?	40µM*
